Cruzain noTriton: qHTS Assay for Promiscuous and Specific Inhibitors of Cruzain (without detergent) | Potency, µM, for inactives: max response, negative = inhibition, actives largely listed as inhibitors | purified cruzain, Z-FR-AMC fluorescence, no detergent | 200,000 tested, 2.3% active | AID 1476, 2009;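 note: plate controls were enzyme without inhibitor for no effect and buffer without enzyme for full effect; nearly all actives have a fitted effect of over 40% in size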
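Purified cruzain at 1.5 nM, pre-incubated 15 min with compound at room temperature in 100 mM sodium acetate pH 5.5, 5 mM DTT, 0.00005% Triton X-100. Reaction started with 2 uM Z-FR-AMC; AMC fluorescence increase over 60 s gives rate.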
FBPA Giardia inh: qHTS Assay for Inhibitors of Fructose-1,6-bisphosphate Aldolase from Giardia Lamblia; A8B2U2; purified Giardia FBPA; Potency, µM (doses to about 59.6 µM), for inactives: at the top dose activity, negative = inhibition, usual class: inhibitors; 290,000 tested, 0.71% active; AID 2451, 2010; note: nearly all actives have a fitted effect of over 55% in size
Target sequence (A8B2U2 whole entry, looked up): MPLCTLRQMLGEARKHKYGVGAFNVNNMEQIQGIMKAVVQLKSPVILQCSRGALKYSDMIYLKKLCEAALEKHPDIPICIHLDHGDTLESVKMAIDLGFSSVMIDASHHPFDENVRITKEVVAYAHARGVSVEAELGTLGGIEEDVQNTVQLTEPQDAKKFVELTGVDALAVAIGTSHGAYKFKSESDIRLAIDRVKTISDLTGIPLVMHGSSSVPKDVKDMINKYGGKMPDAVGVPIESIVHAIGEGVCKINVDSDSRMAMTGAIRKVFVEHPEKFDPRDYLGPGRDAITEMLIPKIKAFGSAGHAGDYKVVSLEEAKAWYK
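40 nM FBPA preincubated 10 min at RT with compound (up to 57.5 uM final), then substrate plus GAPDH/TPI/NAD/arsenate coupling and diaphorase/resazurin added. Fluorescence read after 20 min at RT, 525/598 nm.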
Cruzain Triton: qHTS Assay for Promiscuous and Specific Inhibitors of Cruzain (with detergent); purified cruzain, Z-FR-AMC fluorescence, 0.01% Triton; Cruzipain (Trypanosoma cruzi), P25779; 200,000 tested, 0.43% active; Potency, µM, without a hit: max response, negative = inhibition, actives largely listed as inhibitors;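 note: plate controls were neutral wells for no effect and buffer without enzyme for full effect; nearly all actives have a fitted effect of over 40% in size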
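Steps: dispense cruzain (1.5 nM final) in acetate buffer pH 5.5 with DTT and 0.01% Triton X-100; pin-transfer compounds; incubate 15 min RT; add Z-FR-AMC (2 uM final); read fluorescence every 30 s, using the 60 s intensity change.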
* = called active by the depositor; ? = inconclusive; . = not tested or not shown; ! = a repeat was not active; [ ] = remark or other dose. Only a selection was taken, and hits are over-represented in it overall. Calls come from the whole dose curve; as a rule, active = well fitted curve in the direction sought with a large enough effect; inconclusive = small, poorly fitted or top-dose-only effect, or another doubt; inactive = no such curve, though single readings can be large; an effect the other way counts as inactive or inconclusive. Unless noted, % is set by controls: 0 for no effect and ±100 for the full control effect; potency is the fitted concentration of half-maximal effect.

SMILES	Cruzain noTriton	FBPA Giardia inh	Cruzain Triton
NC(=S)N/N=C/c1coc2c(ccc3ccccc32)c1=O	0.63µM*	2%	?
Cc1nc2ccc(S(=O)(=O)N(C)CC(=O)Nc3ccc(Br)c(C)c3)cc2s1	-5%	.	-8%
COc1ccc2ccccc2c1C1CC(=O)N2CN(C3CCCCC3)CSC2=C1C#N (stereo not given)	?	?	-15%
OCCN(CC#CCC(O)(c1ccccc1)C1CCCC1)CCO (stereo not given)	.	-1%	.
CCN(CC(=O)Nc1ccc(C(C)=O)cc1)CC(=O)Nc1cccc(OC)c1	.	0%	.
CCOC(=O)CSc1nc2ccccc2c(=O)n1Cc1ccco1	1%	3%	-5%
O=C(C[n+]1ccc2ccccc2c1)c1ccc2ccc3ccccc3c2c1	3.2µM*	.	-3%
COC(=O)c1ccc(NC(=O)CC2C(=O)N(c3ccc(Cl)cc3)C(=O)N2Cc2ccco2)cc1 (stereo not given)	?	.	-10%
CN(C)c1ccc(N/C=C/C(=O)c2ccccc2)cc1	?	?	0%
CC1CCC2C(=O)N3C(CCC(C)C3c3ccc(-c4ccco4)cc3)C(=O)N2C1c1ccc(-c2ccco2)cc1 (stereo not given)	.	-1%[12.9 µM]	.
COc1cc(OC)cc(C(=O)NC(=S)Nc2ccc(Cl)c(C(=O)O)c2)c1	-2%	-18%	1%
O=C(CSc1ncc2c(n1)-c1cc(Cl)ccc1N(Cc1ccccc1F)S2(=O)=O)Nc1cccc(C(F)(F)F)c1	16µM*	.	-1%
CSc1ccc(/C=N/NC(=O)COc2ccc(Br)cc2Cl)cc1	25µM*	-3%	0%
[O-]/C(=C(\C(=S)Nc1cccc2ccccc12)[n+]1ccccc1)c1ccc(Cl)s1	7.9µM*	?	-14%
O=C(O)c1nc(-c2ccccc2)[nH]c1C(=O)O	-6%	.	4%
Cc1nnc(SCC(=O)N2CC(=O)Nc3ccccc32)n1-c1ccccc1	-4%	-11%	2%
COc1cccc(NC(=O)CSc2nc3c([nH]c4ccccc43)c(=O)n2-c2cccc(Cl)c2)c1	-22%	.	0%
N#CCc1ccccc1[N+](=O)[O-]	-2%	.	-1%
COc1ccc(S(=O)(=O)n2nc(OC(=O)c3cccs3)cc2N)cc1	13µM*	1%	?
O=C(CSc1nnc(-c2ccco2)o1)c1ccccc1	16µM*	-14%	-7%
CCOC(=O)c1cnc(-c2ccccc2)nc1Oc1ccc(Cl)cc1	4%	9%	3%
CCCC12CN3CC(C)(CN(C1)C3c1ccc(OCc3ccccc3)cc1)C2=O (stereo not given)	-15%	.	2%
CCc1ccc2c(CN3CCc4ccccc43)cc(=O)oc2c1	32µM*	-8%	-4%
CCc1nnc(NC(=O)CN2CCN(C(=O)c3ccccc3)CC2)s1	.	-2%	.
O=C1NC(=O)N(c2ccccc2)C(=O)/C1=C/C=C/c1ccco1	.	-13%	.
Cc1nc(CC(=O)Nc2ccc(N(C)C)cc2)cs1	-2%	.	-1%
CCOC(=O)C1=C(c2ccccc2)N=c2s/c(=C\c3ccco3)c(=O)n2C1c1cccs1 (stereo not given)	?	?	-1%
CCN(CC)S(=O)(=O)c1ccc(-c2nnc(SCc3nnc(-c4ccccc4)o3)o2)cc1	25µM*	2%	3%
